In PubChem BioAssay (NCATS):
Values joined by “and” are separate entries in the source; they are usually repeats but may differ in a detail not shown here. Identical values can stand only once. Results filed as inconclusive are left out. Active and inactive are the calls of the source. Calls follow the shape of the dose curve; as a rule, active = well fitted curve in the direction sought with a large enough effect; inconclusive = small, poorly fitted or top-dose-only effect, or another doubt; inactive = no such curve, though single readings can be large; an effect the other way counts as inactive or inconclusive.

How the values were obtained:
[1] = Primary qHTS for inhibitors of nuclear receptor binding SET domain protein 2 (NSD2) in an isogenic RCH-ACV NSD2 p.E1099K mutant (9B) (AID 1645876); also: nearly all actives have a fitted effect of over 70% in size
[2] = molecular target: N-terminal Xaa-Pro-Lys N-methyltransferase 1 (Homo sapiens) (UniProt Q9BV86); assay: Confirmatory qHTS for Inhibitors of N-terminal methyltransferase 1 (NTMT1): MTaseGlo Assay (AID 1645874); settings: NTMT1 enzyme, MTase-Glo SAH luminescence; also: nearly all actives have a fitted effect of over 65% in size
Summary of the method: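 qHTS format: NTMT1 125 nM, SAM 100 uM, peptide SPKRIA 1 uM final; 15 min compound preincubation, 30 min reaction at room temperature. MTase-Glo luminescence.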

[3] = Primary qHTS for inhibitors of nuclear receptor binding SET domain protein 2 (NSD2) in an RCH-ACV wild type WT cells (2C) (AID 1645877); also: nearly all actives have a fitted effect of over 70% in size
Potency is read from the fitted curve at half-maximal effect.

Sequence of N-terminal Xaa-Pro-Lys N-methyltransferase 1 (Homo sapiens) (Q9BV86 whole entry, looked up): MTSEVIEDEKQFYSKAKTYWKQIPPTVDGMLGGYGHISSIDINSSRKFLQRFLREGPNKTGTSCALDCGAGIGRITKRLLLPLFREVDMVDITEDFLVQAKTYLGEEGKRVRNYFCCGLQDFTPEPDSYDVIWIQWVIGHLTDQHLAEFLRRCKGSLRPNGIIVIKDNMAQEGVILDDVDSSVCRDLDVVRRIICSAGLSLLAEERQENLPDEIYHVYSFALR

SMILES | Potency [1] | Potency [2] | Potency [3]
NC(=O)N1CCC(CC(=O)N2CCC([C@H]3c4ncc(Br)cc4CCc4cc(Cl)cc(Br)c43)CC2)CC1 | 14.8 µM (active) |  | 
CCOC(=O)C=C[C@H](C[C@@H]1CCNC1=O)NC(=O)[C@@H](CC(=O)[C@@H](NC(=O)c1cc(C)on1)C(C)C)Cc1ccc(F)cc1 | inactive |  | 
CN1CCCN(C(=O)c2cccc(-c3ccc(C=C4C(=O)Nc5ccc(Cl)cc54)o3)c2)CC1 | 0.206 µM (active) | 9.16 µM (active) | 0.184 µM (active)
CCCCCCCCCCCCc1ccc(S(=O)(=O)Nc2nncs2)cc1 | inactive |  | 
O=C(c1ccc(F)cc1)N1CCC[C@H](c2nc(-c3ccc(F)cc3)no2)C1 | inactive |  | inactive
CC(C)[C@H](CO)Nc1nc(Nc2cccc(Cl)c2)c2ncn(C(C)C)c2n1 | 9.34 µM (active) |  | 9.34 µM (active)
CC(C)(N)c1ccc(-c2nc3ccccc3nc2-c2ccccc2)cc1 | 16.3 µM (active) |  | 20.5 µM (active)
C=CC(=O)Nc1ccc2ncnc(Nc3ccc(OCc4cccc(F)c4)c(Cl)c3)c2c1 | 7.28 µM (active) and 5.9 µM (active) |  | 8.17 µM (active) and 4.68 µM (active)
N#CNC(=NCCCCCCOc1ccc(Cl)cc1)Nc1ccncc1 | 0.0047 µM (active) |  | 0.0093 µM (active)
O=C(O)c1ccc(Nc2ncc3c(n2)-c2ccc(Cl)cc2C(c2c(F)cccc2F)=NC3)cc1 | 258 nM (active) and 742 nM (active) |  | 325 nM (active) and 372 nM (active)
O=C(CN1C(=O)C2(CCCC2)NC[C@H]1c1cc(F)cc(F)c1)Nc1ccc2c(c1)C[C@@]1(C2)C(=O)Nc2ncccc21 | inactive |  | inactive
N#Cc1cc(NC(=O)Nc2nnc(-c3ccncc3)s2)ccc1-c1cn[nH]c1 | inactive |  | inactive
CN(C)CCN1C(=O)c2cccc3cc(N)cc(c23)C1=O | 5.25 µM (active) |  | 4.17 µM (active)
O=C(Nc1cccc(Nc2ncc(Br)c(NCCc3cnc[nH]3)n2)c1)N1CCCC1 | 0.934 µM (active) |  | 0.59 µM (active)
COc1cc(C[C@@H](CO)[C@H](CO)Cc2ccc(O)c(OC)c2)ccc1O | inactive |  | inactive
COc1cc2c(cc1OC)[C@@H]1C(=O)c3ccc4c(c3O[C@@H]1CO2)C=CC(C)(C)O4 | 16.4 µM (active) and 1.86 µM (active) |  | 18.4 µM (active) and 5.9 µM (active)
CC(C)(C)c1nc2c3cc[nH]c(=O)c3c3cc(F)ccc3c2[nH]1 | 0.662 µM (active) |  | 0.468 µM (active)
CCC[C@H]1C[C@H](C(=O)N[C@@H]([C@@H]2O[C@@H](SC)[C@@H](O)[C@@H](O)[C@@H]2O)[C@H](C)Cl)N(C)C1 | inactive |  | inactive
CC(=O)OC[C@@H]1O[C@@H](n2ccc(=O)[nH]c2=O)[C@H](OC(C)=O)[C@H]1OC(C)=O | inactive |  | inactive
CC(C)n1cnc2c(NCCc3ccc(O)cc3)nc(-c3csc4ccccc34)nc21 | 20.5 µM (active) |  | 26.3 µM (active)
CC[C@@]1([C@@H]2O[C@@H]([C@H]3O[C@@](O)(CO)[C@H](C)C[C@H]3C)C[C@H]2C)CC[C@H]([C@]2(C)CC[C@]3(C[C@H](O)[C@@H](C)[C@@H]([C@@H](C)[C@@H](OC)[C@H](C)C(=O)O)O3)O2)O1 | 0.162 µM (active) |  | 0.102 µM (active)
O=C(Nc1nnc(-c2ccco2)o1)c1cc(-c2ccccc2)nc2ccccc12 | 18.6 µM (active) |  | 13.2 µM (active)
CCN(CC)CCCCNc1ncc2c(n1)N(C)C(=O)N(c1c(Cl)c(OC)cc(OC)c1Cl)C2 | 14.8 µM (active) |  | 13.2 µM (active)
O=C1c2cccc(O)c2C(=O)c2c(O)cc(CO)cc21 | inactive |  | inactive
NC(=O)Nc1sc(-c2ccc(F)cc2)cc1C(N)=O | 3.32 µM (active) |  | 3.72 µM (active)
CCCNS(=O)(=O)Nc1ncnc(OCCOc2ncc(Br)cn2)c1-c1ccc(Br)cc1 | 18.6 µM (active) |  | 16.6 µM (active)
Cn1c(Nc2ccc(C(F)(F)F)cc2)nc2cc(Oc3ccnc(-c4ncc(C(F)(F)F)[nH]4)c3)ccc21 | 7.31 µM (active) and 5.25 µM (active) |  | 8.2 µM (active) and 4.17 µM (active)
O=C(CCCCCCC(=O)Nc1cccnc1)NO | 4.17 µM (active) |  | 3.32 µM (active)
